Screening data (PubChem BioAssay)
TRHR ag: agonists of human TRH receptor; TRHR cells, calcium flux fluo-8, FDSS agonist mode; 360,000 tested, 0.18% active; P34981; activation, % at 2 µM; also: 0% is about no effect
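Steps: seed TRHR cells overnight; add fluo-8 no-wash Ca dye, RT 30 min–1.5 h; record 10 s baseline; pin-transfer compounds; monitor fluorescence 1 cycle/s for the agonist window. Calcium increases flag candidate agonists.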
D1 agonist: agonists of human D1 dopamine receptor. activation, % at 2 µM. 360,000 tested, 1% active. AID 504660. P21728. HEK293 T-REx D1 cells, calcium flux, agonist mode; also: 0% is about no effect
Target sequence (P21728 whole entry, looked up): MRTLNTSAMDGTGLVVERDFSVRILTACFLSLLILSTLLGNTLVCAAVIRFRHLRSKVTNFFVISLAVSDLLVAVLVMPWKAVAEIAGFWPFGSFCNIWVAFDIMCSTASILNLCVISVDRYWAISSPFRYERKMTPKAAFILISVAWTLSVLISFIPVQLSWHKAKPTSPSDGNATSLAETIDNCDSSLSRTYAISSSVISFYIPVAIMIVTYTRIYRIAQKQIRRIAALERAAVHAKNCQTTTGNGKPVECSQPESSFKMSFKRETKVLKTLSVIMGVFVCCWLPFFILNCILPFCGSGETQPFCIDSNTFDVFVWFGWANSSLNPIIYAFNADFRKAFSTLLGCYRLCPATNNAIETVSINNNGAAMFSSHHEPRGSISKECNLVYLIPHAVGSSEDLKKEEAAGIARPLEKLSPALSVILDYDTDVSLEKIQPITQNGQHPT
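Agonism was scored from calcium flux recorded over 180 s (1 read/s) after pintool compound addition, following a 10-cycle baseline. Cells were inducible force-coupled HEK293 TREx D1, plated overnight at 30 C and loaded with no-wash calcium dye.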
D1 antag: human D1 dopamine receptor antagonism; HEK293 TREx D1 cells, calcium flux, dopamine EC80; active compounds read low; activity change, negative = inhibition, % at 10 µM; 360,000 tested, 3.2% active; AID 504652; in the data active = activity change below about -30%; also: % is scaled to controls: 0 for no effect and ±100 for the full control effect
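Compound effects on dopamine-evoked calcium signalling were measured in tetracycline-induced HEK293 Trex D1 cells. Dopamine at EC80 followed a 180 s compound pre-read, and fluorescence was tracked kinetically for 180 s more.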
TRHR enhancer: TRH receptor (human) allosteric enhancement. P34981. TRHR cells, fluo-8 calcium fluorescence, EC20 TRH enhancement. enhancement, % at 2 µM. 360,000 tested, 0.66% active. AID 493056; in the data active = enhancement above about 30%; also: 0% is about no effect
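Enhancer read-out: after compound pinning and an initial kinetic agonist-mode read, an EC20 of TRH (10 nM final) was injected and fluo-8 calcium signal (Ex 480/Em 530) followed at 1 s/cycle for 100 cycles in TRHR-expressing cells.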
D1 potentiator: human D1 dopamine receptor positive modulation. AID 504651. potentiation, % at 10 µM. 360,000 tested, 0.036% active. P21728. HEK293 TREx D1 cells, calcium flux, dopamine EC20 potentiation; in the data active = potentiation above about 30%; also: 0% is about no effect
An asterisk follows results filed as active; . = no result shown; ! = not active in a repeat. An excerpt weighted towards active compounds, which were near 4.6% of everything screened. Rule as the data show it, unless noted: active = activation above about 30%; inactive = the rest.

SMILES	TRHR ag	D1 agonist	D1 antag	TRHR enhancer	D1 potentiator
CCC(C)(C)NC(=O)C(c1ccc(C)cc1)N(Cc1cccnc1)C(=O)c1csnn1 (stereo not drawn)	0	-1	-63*	4	-25
Cc1cc(OCc2cc(C(=O)N(C)CCOc3ccccc3)no2)cc(C)c1Cl	2	37*	-4	-7	-7
CC(C)CCn1c(-c2nonc2N)nc2ccccc21	1	2	-33*	4	-5
Cc1ccc(S(=O)(=O)N(CC(=O)Nc2cccnc2)c2cc(Cl)ccc2C)cc1	-2	0	11	-2	1
COc1cc(C2C(C(=O)Nc3ccccc3C)=C(C)Nc3ncnn32)ccc1OCC(N)=O (stereo not drawn)	1	1	11	4	-4
CCc1ccc(NCc2cc3cc4c(cc3n(CC(=O)Nc3ccc(C)cc3)c2=O)OCO4)cc1	-1	49*	2	-6	-2
Cc1cc2c(s1)c1cnn(Cc3cc(Cl)ccc3F)c(=O)c1n2C	-1	0	-12	-1	0
CCc1nnc(NC(=O)C(=O)c2cc(C)n(-c3ccccc3)c2C)s1	-1	1	-8	1	-3
CCc1ccc(C(=O)c2cn(CC(=O)Nc3ccc(OC)c(OC)c3)c3ccc(C)cc3c2=O)cc1	1	5	-2	1	0
O=C(CN1C(=O)COc2ccc(S(=O)(=O)N3CCOCC3)cc21)N1CCN(c2ccccc2)CC1	-2	1	3	2	2
O=C(c1ccco1)N1CCN(CC(O)COc2ccc3oc4ccccc4c3c2)CC1 (stereo not drawn)	1	23	-35*	-5	-9
CCc1ccc(-c2nc(CSCC(=O)NCc3ccc(C)cc3)c(C)o2)cc1	1	12	6	2	2
Cc1[nH]c2ccccc2c1-c1nc2ccccc2[nH]1	-1	14	-77*	7	-12
CC1(C)CC(=O)C2=C(C1)O[C@@]1(CCCCN3C(=O)c4ccccc4C3=O)Cc3cc(C#N)ccc3C2O1	0	2	-9	-15	-2
Cc1noc(C)c1S(=O)(=O)NC1CCN(Cc2ccccc2)CC1	0	6	-41*	6	-4
CN(Cc1ccccc1)C(=S)NC(=O)c1ccccc1	0	5	9	31*	3
O=C(COC(=O)Cc1c(F)cccc1Cl)NCCC1=CCCCC1	4	20	6	-2	-11
Cc1ccc(NC(=O)CCCn2c(=O)c3cccn3c3ccccc32)c(Cl)c1	0	-1	9	-4	-2
O=C(CN1C(=O)NC2(CCCC2)C1=O)Nc1cc(S(=O)(=O)N2CCOCC2)ccc1OCC(F)(F)F	0	2	-50*	-7	-1
O=C(Nc1cccc(-c2nc3ccccc3s2)c1)c1cc(-n2cnnc2)ccc1Cl	0	3	-6	-8	-5
Oc1ccc(-c2nc3ccccc3s2)c(O)c1	0	1	-37*	2	-2
Cc1cc(C)n2c(SCc3ccc(Cl)cc3Cl)nnc2n1	0	42*	8	8	10
CCCc1cc(N2CCN(c3cc(Cl)ccc3C)CC2)n2cnnc2n1	-1	4	5	-8	-3
Cc1ccc(Cl)cc1N1CCN(S(=O)(=O)c2ccc3[nH]c(=O)ccc3c2)CC1	-1	1	-89*	1	-15
Cc1ccc(C2(CCNC(C)c3cccs3)CCOC(C(C)C)C2)cc1 (stereo not drawn)	2	6	14	3	10
SMILES	TRHR ag	D1 agonist	D1 antag	TRHR enhancer	D1 potentiator
O=C(c1ccco1)N(Cc1cccc([N+](=O)[O-])c1)c1ccc(Br)cc1	0	30	-36*	21	-2
O=C1C(Cl)=C(NCCc2ccccc2)C(=O)N1CCc1ccccc1	-1	0	3	4	0
O=C(O)c1cc2cc(F)ccc2[nH]1	0	44*!	4	3	0
O=C(Nc1ccc(SC(F)F)cc1)c1cc(-c2ccc3c(c2)OCCO3)on1	0	2	-3	-10	-1
COc1ccc(-c2cn3nc(SCC(=O)Nc4cc(C)cc(C)c4)ccc3n2)cc1	-1	0	-6	-6	-2
COc1ccc(NC(=O)CSc2nnnn2-c2ccccc2OC)c(OC)c1	0	7	-68*	-1	-5
O=C(C[n+]1ccc(C(=O)c2ccccc2)cc1)Nc1ccc(C(F)(F)F)cc1	0	2	-43*	3	-3
Cn1cc(C(=O)NCc2ccc(Cl)cc2)c(=O)c2cc(S(=O)(=O)N3CCCCCC3)ccc21	0	9	4	-4	1
CN1CCN(S(=O)(=O)c2ccc(NC(=S)NC(=O)c3ccc(Cl)cc3)cc2)CC1	-1	30*	-57*	0	-16
CNc1ncnc2sc(-c3ccccc3)cc12	-1	1	-38*	-5	-4
Cc1ccc(C(=O)Cn2cnc3ccccc3c2=O)cc1C	0	43*	-17	7	-3
O=C(c1cc2c(=O)n3ccccc3nc2s1)N1CCN(Cc2ccc3c(c2)OCO3)CC1	0	0	-31*	-3	-1
Cc1cccc(CSc2ncc(Cl)c(C(=O)Nc3sc4c(c3C(N)=O)CCCC4)n2)c1	2	0	12	-1	-1
Cc1ccc(C(=O)NC(=S)N(C)C2CCCCC2)cc1	0	0	-41*	-1	9
COc1ccc(-c2noc(COc3ccc(C)c(C)c3)n2)cc1OC	1	9	-45*	-8	-5
Nc1ccn(CC(=O)NCc2ccccc2)c(=O)n1	1	1	4	3	2
O=C(Nc1cccc(Br)c1)c1ccc(Cl)c(S(=O)(=O)N2CCOCC2)c1	-1	0	5	2	2
O=C(COC(=O)COc1ccccc1)Nc1cccc([N+](=O)[O-])c1	-1	6	-34*	7	0
COc1ccc(-c2cc(C(=O)NCCc3ccccc3)c3c(-c4ccc(Cl)cc4)[nH]nc3n2)cc1	1	6	7	-6	-3
CCOc1ccc(CCNC(=O)c2cn(-c3ccc(OC)cc3)c(=O)c3ccccc23)cc1OCC	0	6	2	-2	-3
COc1ccc(Cn2c(C3CCCCC3)nc3c(c(=O)c4ccccc4n3C)c2=O)cc1	2	42*	19	-2	15
C=CCn1c(SCC(=O)N2CCOCC2)nc(O)cc1=O	1	3	5	9	-5
Cc1ccccc1S(=O)(=O)Cc1ccc(C(=O)NCCCN2CCCC2)o1	0	2	3	2	-6
Cc1ccccc1C(=O)Nc1nnc(-c2ccc(F)cc2)o1	0	-1	-37*	5	0
